Data: PubChem BioAssay (NCATS)
“And” between values parts separate entries of the source, which are not always exact repeats. Equal values may be shown once. Results filed as inconclusive are left out. The source made the active and inactive calls. Unless noted, calls come from the whole dose curve; as a rule, active = well fitted curve in the direction sought with a large enough effect; inconclusive = small, poorly fitted or top-dose-only effect, or another doubt; inactive = no such curve, though single readings can be large; an effect the other way counts as inactive or inconclusive.

Experiments:
[1] = target: Cellular tumor antigen p53 (Homo sapiens) (UniProt P04637); experiment: Primary qHTS for small molecule compounds that upregulate eGFP-tagged delta133p53alpha (in N-terminal) cells. (AID 2060322); conditions: NCI-H358 eGFP-delta133p53alpha fluorescence, 24 h; activation: active compounds read high;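 note: 0% = DMSO vehicle and 100% = reference activator; nearly all actives have a fitted effect of over 75% in size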
Chain of Cellular tumor antigen p53 (Homo sapiens) (P04637 whole entry, looked up): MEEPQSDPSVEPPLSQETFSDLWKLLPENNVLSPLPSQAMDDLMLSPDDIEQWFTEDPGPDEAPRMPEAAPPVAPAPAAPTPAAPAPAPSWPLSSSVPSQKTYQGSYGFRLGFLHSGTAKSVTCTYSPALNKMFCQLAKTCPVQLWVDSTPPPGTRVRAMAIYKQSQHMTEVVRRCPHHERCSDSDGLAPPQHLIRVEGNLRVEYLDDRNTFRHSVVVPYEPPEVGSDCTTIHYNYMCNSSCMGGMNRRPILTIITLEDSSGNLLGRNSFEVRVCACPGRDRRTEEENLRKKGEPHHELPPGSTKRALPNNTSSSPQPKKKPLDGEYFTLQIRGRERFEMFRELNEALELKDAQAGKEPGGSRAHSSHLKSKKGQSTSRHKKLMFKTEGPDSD
Method in brief: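 NCI-H358 cells pre-induced 24 h with 10 ng/ml doxycycline to express N-terminal eGFP-delta133p53alpha, then dosed 24 h at 37C without doxycycline; fixed, Hoechst-stained, GFP intensity by laser scanning cytometry, normalized to DMSO (0%) and 57.5 uM 5-azacytidine (100%).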

[2] = target: Cellular tumor antigen p53 (Homo sapiens) (UniProt P04637); experiment: Primary qHTS for small molecule compounds that upregulate eGFP-tagged delta133p53alpha (in C-terminal) cells. (AID 2060324); conditions: NCI-H358 delta133p53alpha-eGFP (C-terminal tag), GFP fluorescence imaging, 24 h; series mostly up to 57.5 µM;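 note: 0% = DMSO wells and 100% = 57.5 µM 5-azacytidine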
Method in brief: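 NCI-H358 cells pre-induced 24 h with 100 ng/ml doxycycline to express delta133p53alpha-eGFP, then dosed in doxycycline-free medium for 24 h at 37C. Fixed, Hoechst-stained; GFP intensity by laser scanning cytometry, normalized to DMSO wells.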

[3] = target: Aldehyde dehydrogenase, mitochondrial (Homo sapiens) (UniProt P05091); experiment: qHTS for Inhibitors of the Aldehyde Dehydrogenase Family (ALDH2) Validation screens (AID 2061302; active = well fitted inhibition curve with a large enough effect; title and protocol of this record describe different tests;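 note: plate controls were DMSO vehicle for no effect and maximal DPI positive control response for full effect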); conditions: ALDH inhibition qHTS; series mostly up to 42.6 µM
[4] = target: Retinaldehyde dehydrogenase 3 (Homo sapiens) (UniProt P47895); experiment: qHTS for Inhibitors of the Aldehyde Dehydrogenase Family (ALDH1A3) Validation screen (AID 2061312); conditions: ALDH1A3 enzyme inhibition qHTS validation, fluorescence; series mostly up to 84.7 µM; note: % is set by controls: 0 for no effect and ±100 for the full control effect; nearly all actives have a fitted effect of over 45% in size

CN(C)CCC(c1ccc(Cl)cc1)c1ccccn1 (stereo unspecified)
inactive: activation [1] -24.5% | Potency [2] | Potency [3] | Potency [4]

CNC(=O)c1cc2c(cn1)[nH]c1ccccc12
inactive: activation [1] 11.5% | Potency [2] | Potency [3] | Potency [4]

CC(=O)NNC(=O)N1Cc2ccccc2Oc2ccc(Cl)cc21
inactive: activation [1] -0.739% | Potency [2] | Potency [3] | Potency [4]

NCCCC(=O)O
inactive: activation [1] -3.84% | Potency [2] | Potency [3] | Potency [4]

Nc1ncnc2c1nc(Br)n2C1OC2COP(=O)(O)O[C@@H]2C1O (stereo partly specified)
inactive: activation [1] -6.56% | Potency [2] | Potency [3] | Potency [4]

CC[N+](C)(C)c1cccc(O)c1
inactive: activation [1] 3.57% | Potency [2] | Potency [3] | Potency [4]

NCCS(=O)O
inactive: activation [1] -4.42% | Potency [2] | Potency [3] | Potency [4]

NC(=O)CC[C@H](N)C(=O)O
inactive: activation [1] 18.7% | Potency [2] | Potency [3] | Potency [4]

N[C@@H](CC(=O)O)C(=O)O
inactive: activation [1] -3.52% | Potency [2] | Potency [3] | Potency [4]

NCCCNCCSP(=O)(O)O
inactive: activation [1] 5.02% and 16.3% | Potency [2] | Potency [3] | Potency [4]

OC(CN1CCC(Cc2ccc(F)cc2)CC1)c1ccc(Cl)cc1 (stereo unspecified)
inactive: activation [1] 5.08% and 40.7% | Potency [2] | Potency [3] | Potency [4]

CCn1ccnc1CC1COc2ccccc2O1 (stereo unspecified)
inactive: activation [1] -21.8% and 27.7% | Potency [2] | Potency [3] | Potency [4]

CCOC(=O)N1CCC(=C2c3ccc(Cl)cc3CCc3cccnc32)CC1
inactive: activation [1] 20.9% and 5.49% | Potency [2] | Potency [3] | Potency [4]

O=C(O)c1cccnc1C(=O)O
inactive: activation [1] -17.2% | Potency [2] | Potency [3] | Potency [4]

Nc1nc(Nc2ccccc2)nc2c1ncn2[C@@H]1O[C@H](CO)[C@@H](O)[C@H]1O
inactive: activation [1] 8.56% | Potency [2] | Potency [3] | Potency [4]

CC(C)C[C@H](NC(=O)[C@H](O)[C@H](N)Cc1ccccc1)C(=O)O
inactive: activation [1] 3.56% | Potency [2] | Potency [3] | Potency [4]

CC1CNCCN1S(=O)(=O)c1cccc2cnccc12 (stereo unspecified)
inactive: activation [1] -28.4% | Potency [2] | Potency [3] | Potency [4]

C=CC(C)=C[C@@]1(C)SC(=O)C(C)=C1O
inactive: activation [1] 0.958% | Potency [2] | Potency [3] | Potency [4]

CC(=O)C(C)=O
inactive: activation [1] -5.18% | Potency [2] | Potency [3] | Potency [4]

Cc1ccc(=O)n(-c2ccccc2)c1
inactive: activation [1] 1.01% | Potency [2] | Potency [3] | Potency [4]

CNCCC(Oc1ccccc1C)c1ccccc1 (stereo unspecified)
inactive: activation [1] -12.7% | Potency [2] | Potency [3] | Potency [4]

CC1(C)CCC=[N+]1[O-]
inactive: activation [1] 8.43% | Potency [2] | Potency [3] | Potency [4]

Nc1nc(N)c2nc(-c3ccccc3)c(N)nc2n1
inactive: activation [1] -26.6% and -1.16% | Potency [2] | Potency [3] | Potency [4]

Nc1nc(Cl)nc2c1ncn2[C@@H]1O[C@H](COP(=O)(O)OP(=O)(O)OP(=O)(O)O)[C@@H](O)[C@H]1O
inactive: activation [1] -39.8% | Potency [2] | Potency [3] | Potency [4]

Nc1cc(=O)[nH]c(N)n1
inactive: activation [1] -34.3% and -22.6% | Potency [2] | Potency [3] | Potency [4]

O=C(O)CCC/C=C\C[C@@H]1[C@@H](/C=C/[C@H](O)C2Cc3ccccc3C2)[C@@H](F)C[C@@H]1O
inactive: activation [1] -5.22% | Potency [2] | Potency [3] | Potency [4]

Cc1cc(NC(=O)Nc2ccc3c(ccn3C)c2)sn1
inactive: activation [1] 51% | Potency [2] | Potency [3] | Potency [4]

N=C(N)SCCN
inactive: activation [1] -11.7% | Potency [2] | Potency [3] | Potency [4]

Cn1c(=O)c2[nH]c(C3CCCC3)nc2n(C)c1=O
inactive: activation [1] 3.95% | Potency [2] | Potency [3] | Potency [4]

CCCCNc1ccc(C(=O)OCCN(C)C)cc1
inactive: activation [1] -9.6% and 10.7% | Potency [2] | Potency [3] | Potency [4]

C(=C\c1ccccc1)/CN1CCN(C(c2ccccc2)c2ccccc2)CC1
inactive: activation [1] -1.67% and -21% | Potency [2] | Potency [3] | Potency [4]

CC(N)C(=O)OC(C)(C)Cc1ccc(Cl)cc1 (stereo unspecified)
inactive: activation [1] 19.8% and -28.1% | Potency [2] | Potency [3] | Potency [4]

O=C(O)C1CN(CCCP(=O)(O)O)CCN1 (stereo unspecified)
inactive: activation [1] -32.5% | Potency [2] | Potency [3] | Potency [4]

CN[C@H](CC(=O)O)C(=O)O
inactive: activation [1] -12.8% | Potency [2] | Potency [3] | Potency [4]

Cc1cccc(C)c1NC(=O)C(C)N (stereo unspecified)
inactive: activation [1] 10.9% and -14% | Potency [2] | Potency [3] | Potency [4]

CCSC(=N)N
inactive: activation [1] -32.7% | Potency [2] | Potency [3] | Potency [4]

COc1cc(C(O)CO)ccc1OS(=O)(=O)O (stereo unspecified)
inactive: activation [1] 5.13% | Potency [2] | Potency [3] | Potency [4]

CC(C)(CO)Cc1cc(C(C)(C)C)c(O)c(C(C)(C)C)c1
inactive: activation [1] -20% | Potency [2] | Potency [3] | Potency [4]

C=CC[C@H](N)C(=O)O
inactive: activation [1] -35.4% | Potency [2] | Potency [3] | Potency [4]

CC(=O)O[C@H]1Cc2ccccc2N(C(N)=O)c2ccccc21
inactive: activation [1] 5.86% | Potency [2] | Potency [3] | Potency [4]

O=c1onc2n1-c1cc(Br)ccc1OC2
inactive: activation [1] -18.5% | Potency [2] | Potency [3] | Potency [4]

COC(=O)[C@@H](N)Cc1ccc(O)c(O)c1
inactive: activation [1] 2.51% and -29.9% | Potency [2] | Potency [3] | Potency [4]

NCCCS(=O)(=O)O
inactive: activation [1] 14.5% | Potency [2] | Potency [3] | Potency [4]

Cc1nc2ccccn2c(=O)c1CCN1CCC(C(=O)c2ccc(F)cc2)CC1
inactive: activation [1] 0.565% and -12% | Potency [2] | Potency [3] | Potency [4]

CN1CCCC1CCOC(C)(c1ccccc1)c1ccc(Cl)cc1 (stereo unspecified)
inactive: activation [1] -26.8% | Potency [2] | Potency [3] | Potency [4]

COCCOC(=O)C1=C(C)NC(C)=C(C(=O)OC/C=C/c2ccccc2)C1c1cccc([N+](=O)[O-])c1 (stereo unspecified)
inactive: activation [1] 8.47% and -12.4% | Potency [2] | Potency [3] | Potency [4]

C[C@]12CC[C@@H]3c4ccc(O)cc4CC[C@H]3[C@@H]1CCC2=O
inactive: activation [1] 11.7% | Potency [2] | Potency [3] | Potency [4]

CCCn1c(=O)[nH]c(=O)c2[nH]cnc21
inactive: activation [1] 24.9% | Potency [2] | Potency [3] | Potency [4]

N[C@@H](Cc1ccc(O)c(I)c1)C(=O)O
inactive: activation [1] -4.51% | Potency [2] | Potency [3] | Potency [4]

NOCC(=O)O
inactive: activation [1] -16.6% | Potency [2] | Potency [3] | Potency [4]

CC[C@@H](C)[C@H]1O[C@]2(CC[C@H]1C)C[C@@H]1C[C@@H](CC=C(C)[C@@H](O[C@H]3C[C@H](OC)[C@@H](O[C@H]4C[C@H](OC)[C@@H](O)[C@H](C)O4)[C@H](C)O3)[C@@H](C)C=CC=C3CO[C@@H]4[C@H](O)C(C)=C[C@@H](C(=O)O1)[C@]34O)O2
inactive: activation [1] -12.1% | Potency [2] | Potency [3] | Potency [4]

O=[N+]([O-])c1cccc2cn[nH]c12
inactive: activation [1] -32.7% | Potency [2] | Potency [3] | Potency [4]

O=[N+]([O-])c1ccc(CSc2ncnc3c2ncn3[C@@H]2O[C@H](CO)[C@@H](O)[C@H]2O)cc1
inactive: activation [1] -20.8% | Potency [2] | Potency [3] | Potency [4]

Cn1cnc2c(NCc3ccccc3)nc(NCCO)nc21
inactive: activation [1] -37% | Potency [2] | Potency [3] | Potency [4]

CN1C(=O)CC[C@H]1c1cccnc1
inactive: activation [1] -11.7% and 28% | Potency [2] | Potency [3] | Potency [4]

N=C(N)c1ccccc1
inactive: activation [1] -12.8% | Potency [2] | Potency [3] | Potency [4]

c1ccc2nc(C3=NCCN3)ccc2c1
inactive: activation [1] 5.83% | Potency [2] | Potency [3] | Potency [4]

O=C(O)c1cc([N+](=O)[O-])ccc1NCCCc1ccccc1
inactive: activation [1] -7.19% | Potency [2] | Potency [3] | Potency [4]

Nc1ccc(-c2nc3ccc(-c4nc5ccc(N)cc5[nH]4)cc3[nH]2)cc1
inactive: activation [1] -9.36% | Potency [2] | Potency [3] | Potency [4]

O=C(O)c1cc2cc(Cc3cccnc3)ccc2o1
inactive: activation [1] 19.6% | Potency [2] | Potency [3] | Potency [4]

CC(=O)c1ccc(S(=O)(=O)NC(=O)NC2CCCCC2)cc1
inactive: activation [1] 3.35% and -2.1% | Potency [2] | Potency [3] | Potency [4]

NC1=NCC2c3ccccc3Cc3ccccc3N12 (stereo unspecified)
inactive: activation [1] -14.2% and -12.4% | Potency [2] | Potency [3] | Potency [4]

CC(C)NC[C@H](O)COc1cccc2[nH]ccc12
inactive: activation [1] 15.4% | Potency [2] | Potency [3] | Potency [4]

COc1ccc(-c2cc(=O)c3c(O)c(OC)c(OC)cc3o2)cc1O
inactive: activation [1] 37.1% | Potency [2] | Potency [3] | Potency [4]

CC(=O)Nc1nnc(S(N)(=O)=O)s1
inactive: activation [1] 21.8% and -10.7% | Potency [2] | Potency [3] | Potency [4]

CC(C)C[C@H](NC(=O)C1OC1C(=O)O)C(=O)NCCCCN=C(N)N (stereo partly specified)
inactive: activation [1] -1.96% | Potency [2] | Potency [3] | Potency [4]

CN(C)C(=O)Oc1ccc[n+](C)c1
inactive: activation [1] -10.7% and 11.9% | Potency [2] | Potency [3] | Potency [4]

CN(C)CCOC(C)(c1ccccc1)c1ccccn1 (stereo unspecified)
inactive: activation [1] -7.21% | Potency [2] | Potency [3] | Potency [4]

CN1C2CCC1CC(OC(=O)c1c[nH]c3ccccc13)C2 (stereo unspecified)
inactive: activation [1] -37.1% | Potency [2] | Potency [3] | Potency [4]
